# Results taken from PMC7862700, “An all-to-all approach to the identification of sequence-specific readers for epigenetic DNA modifications on cytosine”.
# Key:
# Assay in all cases: DAPPL (digital affinity profiling via proximity ligation, sequencing); 10 mM Tris-HCl pH 7.5, 50 mM NaCl, 1 mM DTT, 4% glycerol, room temperature, 30 min; GST-TFs on glutathione beads, 16-mer random dsDNA library, 0.1% formaldehyde crosslink after washing; high values mean tight binding
# Details in all cases: protein: recombinant; tags: N-terminal GST; dsDNA, one strand shown
# ELK1 = biological target: T1, ELK1 (Homo sapiens, UniProt P19419 1-428)
# T1 sequence: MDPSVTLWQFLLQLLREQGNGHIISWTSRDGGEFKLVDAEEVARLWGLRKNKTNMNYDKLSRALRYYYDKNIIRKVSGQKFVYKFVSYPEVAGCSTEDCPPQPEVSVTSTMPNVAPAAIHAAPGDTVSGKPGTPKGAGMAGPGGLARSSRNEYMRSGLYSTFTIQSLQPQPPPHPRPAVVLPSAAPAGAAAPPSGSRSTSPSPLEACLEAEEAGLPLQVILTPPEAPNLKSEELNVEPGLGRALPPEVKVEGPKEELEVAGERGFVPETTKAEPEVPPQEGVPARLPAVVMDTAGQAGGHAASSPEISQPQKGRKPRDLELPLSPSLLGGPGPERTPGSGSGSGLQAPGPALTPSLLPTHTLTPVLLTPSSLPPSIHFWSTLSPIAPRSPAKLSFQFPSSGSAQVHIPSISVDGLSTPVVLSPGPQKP
# Summary of the method: (§1)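 Sequencing on an Illumina NextSeq500 followed washing, crosslinking with 0.1% formaldehyde, proximity ligation (BsaI/T4 ligase, 1 h, 37 °C) and PCR amplification of pools that had been incubated for 30 min at room temperature with 200 nmole of a random double-stranded 16-mer DNA library in Tris/NaCl/DTT/glycerol buffer. Each pool held DNA-barcoded human transcription factors, expressed in yeast as GST fusions and captured on glutathione beads, plus a tag-only sample. Binding signal is a hexamer's read frequency for a factor divided by its frequency in the tag-only sample.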
# GABPA = biological target: T2, GABPA (Homo sapiens, UniProt Q06546 1-454)
# T2 sequence: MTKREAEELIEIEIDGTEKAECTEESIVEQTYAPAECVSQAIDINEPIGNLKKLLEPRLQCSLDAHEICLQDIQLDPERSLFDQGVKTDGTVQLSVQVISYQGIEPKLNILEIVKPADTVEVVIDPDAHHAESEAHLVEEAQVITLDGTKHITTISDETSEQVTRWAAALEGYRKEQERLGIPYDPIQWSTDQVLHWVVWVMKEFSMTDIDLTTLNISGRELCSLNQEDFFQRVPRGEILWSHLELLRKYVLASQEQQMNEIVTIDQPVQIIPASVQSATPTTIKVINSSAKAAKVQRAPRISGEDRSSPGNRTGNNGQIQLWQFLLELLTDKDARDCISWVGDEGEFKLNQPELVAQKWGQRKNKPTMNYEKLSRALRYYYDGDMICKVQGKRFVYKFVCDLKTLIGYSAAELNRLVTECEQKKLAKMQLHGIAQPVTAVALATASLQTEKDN
# Summary of the method: as §1
# ERG = biological target: T3, ERG (Homo sapiens, UniProt P11308 1-479)
# T3 sequence: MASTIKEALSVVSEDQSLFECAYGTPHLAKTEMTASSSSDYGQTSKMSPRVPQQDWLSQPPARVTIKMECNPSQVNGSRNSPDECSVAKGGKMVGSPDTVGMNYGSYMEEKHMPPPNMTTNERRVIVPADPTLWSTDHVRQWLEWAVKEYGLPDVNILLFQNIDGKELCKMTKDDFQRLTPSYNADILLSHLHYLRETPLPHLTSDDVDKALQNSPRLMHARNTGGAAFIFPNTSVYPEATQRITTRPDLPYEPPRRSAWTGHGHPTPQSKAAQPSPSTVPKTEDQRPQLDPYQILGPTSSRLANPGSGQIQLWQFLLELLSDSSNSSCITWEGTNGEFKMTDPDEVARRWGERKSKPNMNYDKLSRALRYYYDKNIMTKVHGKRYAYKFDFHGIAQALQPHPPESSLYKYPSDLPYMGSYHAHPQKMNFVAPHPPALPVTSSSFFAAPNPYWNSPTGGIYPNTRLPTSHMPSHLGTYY
# Summary of the method: as §1
# ELF1 = ELF1 (Homo sapiens, UniProt P32519 1-619)
# Summary of the method: as §1
# EHF = biological target: T4, EHF (Homo sapiens, UniProt Q9NZC4 1-300)
# T4 sequence: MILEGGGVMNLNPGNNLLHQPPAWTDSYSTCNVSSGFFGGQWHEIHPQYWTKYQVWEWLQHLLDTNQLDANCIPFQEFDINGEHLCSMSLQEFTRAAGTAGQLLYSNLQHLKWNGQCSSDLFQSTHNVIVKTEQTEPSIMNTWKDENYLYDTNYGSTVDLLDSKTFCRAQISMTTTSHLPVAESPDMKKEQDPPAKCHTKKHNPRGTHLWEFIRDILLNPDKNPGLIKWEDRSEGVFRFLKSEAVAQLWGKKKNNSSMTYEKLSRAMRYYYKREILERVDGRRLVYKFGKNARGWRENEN
# Summary of the method: as §1
# SPIB = SPIB (Homo sapiens, UniProt Q01892 1-262)
# Summary of the method: as §1
# FEV = biological target: T5, FEV (Homo sapiens, UniProt Q99581 1-238)
# T5 sequence: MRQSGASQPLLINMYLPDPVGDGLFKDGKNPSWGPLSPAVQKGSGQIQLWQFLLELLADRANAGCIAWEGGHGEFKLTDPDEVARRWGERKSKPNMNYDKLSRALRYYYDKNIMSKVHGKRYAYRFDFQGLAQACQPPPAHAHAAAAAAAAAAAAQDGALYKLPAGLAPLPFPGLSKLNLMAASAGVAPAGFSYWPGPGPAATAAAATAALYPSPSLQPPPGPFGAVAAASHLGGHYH
# Summary of the method: as §1
# ETV5 = ETV5 (Homo sapiens, UniProt P41161 1-510)
# Summary of the method: as §1
# ELF4 = ELF4 (Homo sapiens, UniProt Q99607 1-663)
# Summary of the method: as §1
# ELK4 = biological target: T6, ELK4 (Homo sapiens, UniProt P28324-2 1-405)
# T6 sequence: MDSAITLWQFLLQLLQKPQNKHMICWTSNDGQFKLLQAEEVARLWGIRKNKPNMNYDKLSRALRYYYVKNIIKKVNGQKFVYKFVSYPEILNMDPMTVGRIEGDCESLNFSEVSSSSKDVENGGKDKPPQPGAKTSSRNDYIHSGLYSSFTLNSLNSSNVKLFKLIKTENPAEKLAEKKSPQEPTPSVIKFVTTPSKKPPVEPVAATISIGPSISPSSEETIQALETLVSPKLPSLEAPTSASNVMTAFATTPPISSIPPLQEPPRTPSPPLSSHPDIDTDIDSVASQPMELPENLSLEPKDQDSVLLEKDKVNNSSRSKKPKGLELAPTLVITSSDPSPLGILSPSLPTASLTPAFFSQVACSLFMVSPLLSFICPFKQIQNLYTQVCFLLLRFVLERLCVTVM
# Summary of the method: as §1
# ETV5, sequence (P41161 whole entry): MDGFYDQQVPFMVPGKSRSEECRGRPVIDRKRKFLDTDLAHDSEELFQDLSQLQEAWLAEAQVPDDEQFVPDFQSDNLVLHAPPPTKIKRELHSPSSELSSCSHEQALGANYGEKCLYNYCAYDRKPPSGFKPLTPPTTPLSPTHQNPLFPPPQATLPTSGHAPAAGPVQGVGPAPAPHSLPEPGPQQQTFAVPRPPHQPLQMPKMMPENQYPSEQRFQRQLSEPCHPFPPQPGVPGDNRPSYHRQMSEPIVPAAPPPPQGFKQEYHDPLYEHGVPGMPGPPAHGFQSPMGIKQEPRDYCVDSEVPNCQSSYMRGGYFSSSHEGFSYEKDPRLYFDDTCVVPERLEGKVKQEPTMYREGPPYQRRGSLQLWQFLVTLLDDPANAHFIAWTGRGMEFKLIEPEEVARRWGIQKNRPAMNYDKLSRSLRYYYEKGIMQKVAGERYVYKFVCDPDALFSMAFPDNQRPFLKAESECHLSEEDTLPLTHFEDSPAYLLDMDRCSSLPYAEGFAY
# ELF1, sequence (P32519 whole entry): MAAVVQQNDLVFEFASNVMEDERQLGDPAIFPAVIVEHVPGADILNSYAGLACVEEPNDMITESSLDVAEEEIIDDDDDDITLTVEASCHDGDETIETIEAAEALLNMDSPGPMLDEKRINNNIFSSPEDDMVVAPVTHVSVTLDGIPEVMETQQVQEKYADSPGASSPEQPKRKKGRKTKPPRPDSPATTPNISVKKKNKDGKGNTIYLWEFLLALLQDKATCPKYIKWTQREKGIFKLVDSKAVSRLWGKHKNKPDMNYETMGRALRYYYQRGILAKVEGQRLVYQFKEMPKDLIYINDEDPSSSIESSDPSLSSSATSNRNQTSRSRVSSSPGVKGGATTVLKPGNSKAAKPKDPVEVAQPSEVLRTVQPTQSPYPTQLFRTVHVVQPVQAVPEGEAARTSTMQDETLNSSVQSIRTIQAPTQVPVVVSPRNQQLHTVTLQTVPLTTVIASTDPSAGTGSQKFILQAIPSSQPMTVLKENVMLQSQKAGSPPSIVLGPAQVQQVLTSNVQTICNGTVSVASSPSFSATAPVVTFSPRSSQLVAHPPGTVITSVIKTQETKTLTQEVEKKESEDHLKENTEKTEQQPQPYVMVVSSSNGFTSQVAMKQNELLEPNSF
# SPIB, sequence (Q01892 whole entry): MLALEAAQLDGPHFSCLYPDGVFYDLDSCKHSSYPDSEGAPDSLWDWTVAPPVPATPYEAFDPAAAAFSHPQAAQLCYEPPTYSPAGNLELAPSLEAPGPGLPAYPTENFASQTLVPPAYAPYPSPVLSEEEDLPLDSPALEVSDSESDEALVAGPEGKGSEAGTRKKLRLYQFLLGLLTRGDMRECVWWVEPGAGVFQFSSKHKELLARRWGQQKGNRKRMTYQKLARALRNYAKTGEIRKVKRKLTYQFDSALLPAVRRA
# ELF4, sequence (Q99607 whole entry): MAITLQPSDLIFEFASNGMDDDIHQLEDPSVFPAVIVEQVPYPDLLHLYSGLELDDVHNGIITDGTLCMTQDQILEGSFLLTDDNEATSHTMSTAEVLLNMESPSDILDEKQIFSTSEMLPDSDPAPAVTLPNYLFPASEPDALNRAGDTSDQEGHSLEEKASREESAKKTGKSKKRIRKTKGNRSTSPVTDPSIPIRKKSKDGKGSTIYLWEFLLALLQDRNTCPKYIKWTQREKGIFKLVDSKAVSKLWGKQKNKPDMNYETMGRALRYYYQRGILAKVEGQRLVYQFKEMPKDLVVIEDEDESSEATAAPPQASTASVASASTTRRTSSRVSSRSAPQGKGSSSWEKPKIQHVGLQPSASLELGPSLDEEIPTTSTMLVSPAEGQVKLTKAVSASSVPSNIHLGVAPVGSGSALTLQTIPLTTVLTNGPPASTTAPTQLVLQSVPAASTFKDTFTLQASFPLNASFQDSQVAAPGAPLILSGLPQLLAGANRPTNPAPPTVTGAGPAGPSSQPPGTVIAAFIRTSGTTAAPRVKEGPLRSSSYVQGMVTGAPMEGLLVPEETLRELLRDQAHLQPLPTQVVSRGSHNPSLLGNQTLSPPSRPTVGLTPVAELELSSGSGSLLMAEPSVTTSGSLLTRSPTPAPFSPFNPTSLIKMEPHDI
sequence,measurement,setting,value
GTTGAC,binding signal,ELK1,"1.03 fold enrichment (6-mer frequency, TF over GST control)"
same,binding signal,GABPA,"1.19 fold enrichment (6-mer frequency, TF over GST control)"
same,binding signal,ERG,"1.22 fold enrichment (6-mer frequency, TF over GST control)"
same,binding signal,ELF1,"1.2 fold enrichment (6-mer frequency, TF over GST control)"
same,binding signal,EHF,"1.17 fold enrichment (6-mer frequency, TF over GST control)"
same,binding signal,SPIB,"1.22 fold enrichment (6-mer frequency, TF over GST control)"
same,binding signal,FEV,"1.18 fold enrichment (6-mer frequency, TF over GST control)"
same,binding signal,ETV5,"1.01 fold enrichment (6-mer frequency, TF over GST control)"
same,binding signal,ELF4,"1.15 fold enrichment (6-mer frequency, TF over GST control)"
same,binding signal,ELK4,"1.25 fold enrichment (6-mer frequency, TF over GST control)"
